Experimental data from PubChem BioAssay AID1029 (Sanford-Burnham Center for Chemical Genomics, 2008).
Out of some 110,000 compounds screened, about 80 (0.07%) were called active.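 The calls were made as follows: active = inhibition above the mean of the plate negative controls plus 5 SD (cut at about 13% in these data); inactive = the rest.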 What follows is part of a selection rich in actives, with near analogues and random picks from the rest.

Test: blockers of IgG-bead uptake by macrophages – imaging, J774A.1 cells, IgG beads, primary screen (AID 1029);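 also: phagocytic index as fraction of beads internalized from green versus red external bead signal; plate controls were DMSO negative control for no effect and cytochalasin-D positive control for full effect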
Settings: J774A.1 macrophage IgG-bead phagocytosis, at 5 µM, stronger effect = higher value

Row | SMILES | inhibition
1 | CC(C)(C)NCCCOc1ccc(Cl)cc1C(C)(C)C | -2.22% (inactive)
2 | Cc1nn(Cc2ccc(Cl)cc2)c(Cl)c1/C=N/NC(=O)c1cccnc1 | -2.24% (inactive)
3 | NC(=O)Nc1ccccc1C(=O)NCCc1ccccc1 | 2.64% (inactive)
4 | O=C(c1cccs1)n1nc(NCc2ccccc2)nc1NCc1ccccc1 | -7.68% (inactive)
5 | Cc1ccc(SCCC(=O)NC(C(C)C)C(C)C)cc1 | -6.42% (inactive)
6 | Cc1ccc(NC(=O)CC2S/C(=N/N=C3\CCCc4ccccc43)NC2=O)cc1 (stereo unspecified) | -6.09% (inactive)
7 | CCOc1ccc2nc(NC(=O)c3cc([N+](=O)[O-])ccc3N3CCOCC3)sc2c1 | 3.64% (inactive)
8 | CCc1ccc(NC(=O)CC2C(=O)NCCN2C(=S)Nc2ccccc2)cc1 (stereo unspecified) | 0.25% (inactive)
9 | CCCCC(=O)Nc1ccc(C(=O)Nc2cc(C(F)(F)F)ccc2Cl)cc1 | -2.66% (inactive)
10 | Cc1ccc(C)c(OCC(=O)N2CCN(C(=O)c3ccco3)CC2)c1 | -4.31% (inactive)
11 | Cc1ccc(C(=O)NC(C)c2ccccc2)cc1Br (stereo unspecified) | -1.23% (inactive)
12 | CCC1C=C(c2ccccc2)C=CN=C1N(CC)CC (stereo unspecified) | -1.57% (inactive)
13 | Cn1cnc(C(F)(F)F)c1-c1ccc([N+](=O)[O-])cc1 | -12.1% (inactive)
14 | NC1=C([N+](=O)[O-])C(c2ccccc2)C2=C(CCCC2=O)O1 (stereo unspecified) | -3.95% (inactive)
15 | O=C(CN1CCSCC1)N/N=C/c1ccc(F)cc1F | 117% (active)
16 | C=CCn1c(SCc2ccc(Cl)c(Cl)c2)nnc1C(CO)NC(=O)c1ccc(OC)cc1 (stereo unspecified) | -2.58% (inactive)
17 | CCCC/S(C)=N/S(=O)(=O)c1ccc(C)cc1 (stereo unspecified) | -3.8% (inactive)
18 | COC(=O)/C(=C1\Oc2ccc(C(C)(C)C)cc2S1)C(F)(F)F | 7.86% (inactive)
19 | CC(C)(C)C1CCC(=NNC(=O)c2cc(-c3ccccc3)n[nH]2)CC1 (stereo unspecified) | 0.48% (inactive)
20 | CCC(NC(=O)c1ccccc1NC(=O)c1ccccc1)C(=O)NNC(=O)CSc1nc2ccccc2o1 (stereo unspecified) | -1.59% (inactive)
21 | CCCOc1ccc(NC(=O)C2OC3OC(C)(C)OC3C3OC(C)(C)OC23)cc1 (stereo unspecified) | -11.4% (inactive)
22 | COc1ccc([C@H]2[C@H](C(C)=O)N3N=Cc4ccccc4C3C23C(=O)OC(C)(C)OC3=O)cc1 (stereo partly specified) | 5.33% (inactive)
23 | O=C1OC(OC(=O)c2ccccc2Br)C(N2CCOCC2)=C1Cl (stereo unspecified) | -11.1% (inactive)

Row | SMILES | inhibition
24 | CC(OC(=O)c1ccccc1N1C(=O)C2C3CCC(C3)C2C1=O)C(=O)c1ccccc1 (stereo unspecified) | -1.86% (inactive)
25 | COc1cc(/C=N/O)ccc1OCc1ccc([N+](=O)[O-])cc1 | 0.55% (inactive)
26 | O=C(/C=C\c1ccc2c(c1)OCO2)NC1(C(=O)Nc2ccc3c(c2)OCCO3)CCCCC1 | -2.27% (inactive)
27 | CC(C)(C)C(=O)N1CCC[C@@]1(CO)C(=O)O | 0.17% (inactive)
28 | CCN(CC)S(=O)(=O)c1cc([N+](=O)[O-])ccc1N=Nc1c(O)n(C)c2ccccc12 | -7.04% (inactive)
29 | O=C(CNS(=O)(=O)c1ccccc1)NCC(=O)OCc1ccccc1F | -3.58% (inactive)
30 | O=C(c1cncc(Br)c1)N1CCN(c2ccc([N+](=O)[O-])cc2)CC1 | 1% (inactive)
31 | CN(c1nc2ccccc2n2c(-c3ccco3)nnc12)S(=O)(=O)c1ccccc1 | 14.8% [artifact] (active)
32 | Cc1c(Cl)c([N+](=O)[O-])nn1CCCC(=O)Nc1cc(Cl)ccc1Cl | -3.17% (inactive)
33 | O=C(NN1C(=O)C2C3C=CC(O3)C2C1=O)c1ccncc1 (stereo unspecified) | -4.03% (inactive)
34 | Cc1ccc(-n2[nH]c(C)c(/C=N/NC(=O)c3cccc([N+](=O)[O-])c3)c2=O)cc1C | -4.72% (inactive)
35 | Cc1nc(-c2ccccc2)cn2c1nc1ccccc12 | -5.21% (inactive)
36 | CCCCOc1ccc(C(=O)N/C(=C/C=C/c2ccccc2)C(=O)N2CCOCC2)cc1 | -6.1% (inactive)
37 | COc1ccc(C2CC(c3ccccc3)=NN2C(=O)CSc2nccc(=O)[nH]2)cc1 (stereo unspecified) | -11.3% (inactive)
38 | S=C(NCc1ccc(Cl)cc1)NC1CCCCC1 | -3.92% (inactive)
39 | Cc1nc2c(C(=O)NCc3cccs3)cnn2c(C)c1Cc1ccc(F)cc1 | -10.6% (inactive)
40 | COc1cc2c(cc1/C=C1/NC(=O)N(c3ccccc3)C1=O)OCO2 | -3.27% (inactive)
41 | COc1ccc(-c2csc3ncnc(Oc4ccc5c(C)cc(=O)oc5c4)c23)cc1 | -2.34% (inactive)
42 | c1coc(-c2nc3nc4ccccc4n3nc2-c2ccco2)c1 | -0.8% (inactive)
43 | Cc1ccc(CC(=O)Nc2ccc(OC(F)F)c(Cl)c2)cc1C | -0.42% (inactive)
44 | CN(C)c1ccc(/C=N/NC(=O)c2ccc(Cn3cc(Br)cn3)o2)cc1 | -0.35% (inactive)
45 | Cc1cc(F)ccc1S(=O)(=O)Nc1ncnc2scc(-c3ccc(F)cc3)c12 | 0.71% (inactive)
46 | C/C(=N\N1CCN(Cc2ccc(C)cc2)CC1)c1ccco1 | -3.06% (inactive)

Row | SMILES | inhibition
47 | O=C(O)c1ccc2c(c1)C(=O)N(NC(=O)c1ccc(O)cc1)C2=O | -5.14% (inactive)
48 | COC(C(=O)NCc1ccccc1C)c1ccccc1 (stereo unspecified) | -6.05% (inactive)
49 | CCCCN(CC)C(=O)c1ccc2c(c1)OCO2 | 1.32% (inactive)
50 | Cc1nn(-c2ccccc2)c2c1C(c1cccc([N+](=O)[O-])c1)N(c1ccccc1)C(=O)N2 (stereo unspecified) | -9.61% (inactive)
51 | O=C(N/N=C/c1ccc2c(c1)OCO2)c1ccc(Cn2cc([N+](=O)[O-])cn2)o1 | -3.46% (inactive)
52 | CCc1ccc(C2C(C#N)=C(N)N(N(C)C)C3=C2C(=O)CCC3)s1 (stereo unspecified) | -3.98% (inactive)
53 | Cc1cc(C(=O)NNC(=S)NC(C)c2ccccc2)cs1 (stereo unspecified) | -2.01% (inactive)
54 | Cc1ccc2c(c1)C1CN(C)CCC1N2C(=O)c1ccccc1NS(=O)(=O)c1ccc(F)cc1C (stereo unspecified) | -3.92% (inactive)
55 | CC(=O)c1ccc(NC(=S)NC(=O)CC(C)C)cc1 | -4.19% (inactive)
56 | O=C(CSc1nnc(-c2ccncc2)o1)NCc1ccc(Cl)cc1 | -5.78% (inactive)
57 | CN(C)CCNC(=O)/C(=C/c1cccc([N+](=O)[O-])c1)NC(=O)c1ccccc1 | -4.59% (inactive)
58 | CC(C)C(=O)Nc1ccc(C(=O)NNC(=O)c2cccs2)cc1 | -0.44% (inactive)
59 | Cc1ccc(N=C2NC(=O)c3cccc([N+](=O)[O-])c32)cc1 | -5.47% (inactive)
60 | Cn1cc(C(=O)NCc2ccccc2F)cn1 | 1.49% (inactive)
61 | Cc1[nH]n(-c2ccccc2)c(=O)c1/C=N/NC(=O)c1ccoc1C | 3.58% (inactive)
62 | COc1cc(C2C(N3C(=O)c4ccccc4C3=O)C(=O)N2c2ccc(C)c(C)c2)cc(OC)c1OC (stereo unspecified) | -9.54% (inactive)
63 | Cc1cc(/C=C2\SC(=Nc3ccc(N4CCOCC4)cc3)N(C)C2=O)c(C)n1-c1cccnc1 | -0.72% (inactive)
64 | COc1cc(C(=O)NNC(=O)c2ccc(S(=O)(=O)N3CCCCC3)cc2)cc(OC)c1OC | -4.43% (inactive)
65 | O=C(N/N=C/c1ccc(Br)o1)c1cncc(Br)c1 | -4.83% (inactive)
66 | N=C1C(=O)OCC1c1ccccc1NC(=O)CN1CCCCC1 (stereo unspecified) | -1.24% (inactive)
67 | CC(=O)NC(Cc1ccccc1)C(=O)NC1CCN(c2ncccc2[N+](=O)[O-])CC1 (stereo unspecified) | 1.47% (inactive)
68 | CC(C)C(C)(C#N)NC(=O)CSc1nc2scc(-c3ccccc3)c2c(=O)[nH]1 (stereo unspecified) | -2.01% (inactive)
69 | CC(C)CNC(=S)Nc1ccc(F)cc1 | -3.14% (inactive)

Row | SMILES | inhibition
70 | Cc1ccc(S(=O)(=O)N(Cc2ccc(Cl)cc2)c2ccccc2C(=O)NCc2cccnc2)cc1 | -8.82% (inactive)
71 | N=c1n(CCc2ccccc2)c2ccccc2n1Cc1ccccc1F | -1.86% (inactive)
72 | Cc1ccc(C(=O)/C=C/Nc2ccc(S(=O)(=O)Nc3onc(C)c3C)cc2)cc1 | 4.08% (inactive)
73 | Cc1cccc(-c2nc3ccccc3c(=O)n2NC(=O)Cc2ccc(Cl)cc2)c1 | -9.34% (inactive)
74 | Cc1ccc(NC(=O)COC(=O)CCc2nc3ccccc3n2-c2ccccc2)c(C)c1 | -9.97% (inactive)
75 | COCCn1c(SCC(=O)Nc2ccc3c(c2)CCC3)nc2ccccc2c1=O | -6.84% (inactive)
76 | COc1cc(CCC(=O)OCC(=O)Nc2cccc(S(N)(=O)=O)c2)cc(OC)c1OC | -3.93% (inactive)
77 | CCCNC(=O)NC(=O)COC(=O)CC(NC(N)=O)c1ccc(Cl)cc1 (stereo unspecified) | -1.97% (inactive)
78 | COc1ccc(NC(C(=O)Nc2cccc(C(C)=O)c2)c2ccccc2)cc1 (stereo unspecified) | -15.7% (inactive)
79 | CCOC(=O)C1=C(C)NC(=S)NC1c1cccs1 (stereo unspecified) | -4.52% (inactive)
80 | COc1ccccc1N1CCN(CC(=O)NC(=O)NCc2ccco2)CC1 | -5.49% (inactive)
81 | O=C(O)c1cccc(N2C(=O)Nc3ccccc3N2O)c1 | -9.86% (inactive)
82 | CCOc1ccc(C(=O)NC(=S)Nc2ccc(NC(=O)C(C)C)cc2)cc1[N+](=O)[O-] | -0.7% (inactive)
83 | Cc1nn(Cc2ccc(F)cc2)c(C)c1NC(=O)c1cccnc1Cl | -2.17% (inactive)
84 | C=CCn1c(CCNC(=O)c2cccs2)n[nH]c1=S | -0.81% (inactive)
85 | CC(=O)Nc1cccc(/C(C)=N/NC(=O)c2c(-c3ccccc3Cl)noc2C)c1 | -2.62% (inactive)
86 | Cc1nnc(SCc2cc(=O)[nH]c(N3CCN(Cc4ccccc4)CC3)n2)s1 | 55.5% (active)
87 | CCCCOc1ccc(NC(=O)[C@@H]2CCCN2C(=O)C2CCN(S(=O)(=O)c3ccc(C)cc3)CC2)cc1 | -3.36% (inactive)
88 | CCN(CC)CCNCc1ccc(OCc2ccc(Cl)nc2)c(OC)c1 | -2.95% (inactive)
89 | Cc1ccccc1Cn1nc(C)c(NC(=O)C(F)(F)F)c1C | -2.43% (inactive)
90 | COCCCNC(=S)NC(=O)c1ccccc1 | -6.86% (inactive)
91 | Nc1nc(NC(=O)/C=C/c2ccccc2)nn1-c1ccccc1 | -0.41% (inactive)
